# Results published in paper PMC5540273 (PLoS ONE, 2017).
# Key:
# Conditions in all cases: concentration: 1 μM,replicates: in singlicate; n = 1
# [1] = system: T1, DCAMKL2
# T1 construct: gene DCLK2
# [2] = system: T2, DCAMKL3
# T2 construct: gene DCLK3
# [3] = system: DDR1
# [4] = system: DDR2
# [5] = system: T3, DLK
# T3 construct: gene MAP3K12
# [6] = system: T4, DMPK2
# T4 construct: gene CDC42BPG
# [7] = system: DMPK
# [8] = system: T5, DRAK1
# T5 construct: gene STK17A
# [9] = system: T6, DRAK2
# T6 construct: gene STK17B
# [10] = system: DYRK1A
# 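Also: KINOMEscan kinase panel screen.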
smiles,measurement,setting,value
C[C@@H](Oc1cc(-c2cnn(C3CCNCC3)c2)cnc1N)c1c(Cl)ccc(F)c1Cl,%Inh,[1],79%
same,%Inh,[2],22%
same,%Inh,[3],59%
same,%Inh,[4],44%
same,%Inh,[5],94.6%
same,%Inh,[6],0%
same,%Inh,[7],22%
same,%Inh,[8],0%
same,%Inh,[9],0%
same,%Inh,[10],12%
COc1ccc(C[C@@H](CN)NC(=O)c2cc(Br)c(-c3ccnc4[nH]ccc34)s2)cc1.Cl.Cl [GSK1389063],%Inh,[1],38%
same,%Inh,[2],86%
same,%Inh,[3],2%
same,%Inh,[4],26%
same,%Inh,[5],10%
same,%Inh,[6],99.4%
same,%Inh,[7],28%
same,%Inh,[8],44%
same,%Inh,[9],0%
same,%Inh,[10],97.6%
CCN(CC)CCCCNc1ncc2cc(-c3c(Cl)cccc3Cl)c(NC(=O)NC(C)(C)C)nc2n1,%Inh,[1],0%
same,%Inh,[2],14%
same,%Inh,[3],99.7%
same,%Inh,[4],100%
same,%Inh,[5],86%
same,%Inh,[6],0%
same,%Inh,[7],4%
same,%Inh,[8],0%
same,%Inh,[9],5%
same,%Inh,[10],0%
Cc1occc1-c1nc(N)c(OC[C@@H](N)Cc2c[nH]c3ccccc23)cc1-c1cc2c(C)n[nH]c2cn1 [GSK1660450],%Inh,[1],19%
same,%Inh,[2],56%
same,%Inh,[3],10%
same,%Inh,[4],0%
same,%Inh,[5],13%
same,%Inh,[6],86%
same,%Inh,[7],99.1%
same,%Inh,[8],0%
same,%Inh,[9],0%
same,%Inh,[10],100%
Cc1cc(C(=O)Nc2ccc(Oc3ccc4nc(NC(=O)C5CC5)cn4n3)cc2)nn1-c1ccccc1,%Inh,[1],2%
same,%Inh,[2],20%
same,%Inh,[4],100%
same,%Inh,[5],12%
same,%Inh,[6],0%
same,%Inh,[7],0%
same,%Inh,[8],0%
same,%Inh,[9],0%
same,%Inh,[10],0%
CC(C)N1C(=O)Cc2cc(Nc3ncc(C(F)(F)F)c(NCc4cccc(S(C)(=O)=O)c4)n3)ccc21,%Inh,[1],0%
same,%Inh,[2],34%
same,%Inh,[4],0%
same,%Inh,[5],0%
same,%Inh,[6],0%
same,%Inh,[7],0%
same,%Inh,[8],74%
same,%Inh,[9],82%
same,%Inh,[10],2%
C=CC(=O)Nc1cc2c(Nc3ccc(F)c(Cl)c3)ncnc2cc1OCCCN1CCOCC1 [GW781483],%Inh,[1],1%
same,%Inh,[2],10%
same,%Inh,[3],71%
same,%Inh,[4],44%
same,%Inh,[5],0%
same,%Inh,[6],6%
same,%Inh,[7],20%
same,%Inh,[8],2%
same,%Inh,[9],5%
same,%Inh,[10],11%
Cc1ccc(-n2nc(C(C)(C)C)cc2NC(=O)Nc2ccc(OCCN3CCOCC3)c3ccccc23)cc1 [GW839464],%Inh,[1],0%
same,%Inh,[2],34%
same,%Inh,[5],7%
same,%Inh,[6],40%
same,%Inh,[7],4%
same,%Inh,[8],0%
same,%Inh,[9],11%
same,%Inh,[10],0%
Cc1ccc2c(-c3ccncc3)c(-c3ccc(F)cc3)nn2c1.Cl [GW461484],%Inh,[1],0%
same,%Inh,[2],0%
same,%Inh,[3],76%
same,%Inh,[4],80%
same,%Inh,[5],29%
same,%Inh,[6],77%
same,%Inh,[7],11%
same,%Inh,[8],0%
same,%Inh,[9],0%
same,%Inh,[10],0%
C[C@H]1Oc2cc(cnc2N)-c2c(nn(C)c2C#N)CN(C)C(=O)c2ccc(F)cc21,%Inh,[1],91.8%
same,%Inh,[2],15%
same,%Inh,[4],3%
same,%Inh,[5],2%
same,%Inh,[6],0%
same,%Inh,[7],0%
same,%Inh,[8],2%
same,%Inh,[9],0%
same,%Inh,[10],0%
Cl.Oc1cc(-c2nc(-c3ccccc3)[nH]c2-c2ccncc2)ccc1Cl [SB-386023],%Inh,[1],0%
same,%Inh,[2],0%
same,%Inh,[3],92.7%
same,%Inh,[4],83%
same,%Inh,[5],0%
same,%Inh,[6],0%
same,%Inh,[7],0%
same,%Inh,[8],0%
same,%Inh,[9],0%
same,%Inh,[10],0%
Cc1n[nH]c2ccc(-c3cc(OC[C@@H](N)Cc4ccccc4)cnc3-c3ccoc3)cc12.O=C(O)C(F)(F)F.O=C(O)C(F)(F)F [GSK507358],%Inh,[1],0%
same,%Inh,[2],0%
same,%Inh,[3],0%
same,%Inh,[4],0%
same,%Inh,[5],15%
same,%Inh,[6],50%
same,%Inh,[7],92.8%
same,%Inh,[8],0%
same,%Inh,[9],0%
same,%Inh,[10],29%
NC(=O)c1cc(-c2ccccc2)cc2c(C3CCNCC3)c[nH]c12 [GSK301362],%Inh,[1],2%
same,%Inh,[2],53%
same,%Inh,[4],0%
same,%Inh,[5],23%
same,%Inh,[6],8%
same,%Inh,[7],30%
same,%Inh,[8],0%
same,%Inh,[9],0%
same,%Inh,[10],28%
CCn1c(-c2nonc2N)nc2c(C#CC(C)(C)O)nc(OCCN)cc21.Cl.Cl [GSK902056],%Inh,[1],0%
same,%Inh,[2],40%
same,%Inh,[4],5%
same,%Inh,[5],0%
same,%Inh,[6],0%
same,%Inh,[7],0%
same,%Inh,[8],0%
same,%Inh,[9],0%
same,%Inh,[10],25%
Cc1cc2cn[nH]c2cc1-c1cccc2c(N)c(C(N)=O)nnc12,%Inh,[1],37%
same,%Inh,[2],98.8%
same,%Inh,[3],0%
same,%Inh,[4],0%
same,%Inh,[5],98.8%
same,%Inh,[6],7%
same,%Inh,[7],0%
same,%Inh,[8],47%
same,%Inh,[9],27%
same,%Inh,[10],13%
CN(C)CCOc1ccc(-c2cc(-c3c[nH]nc3-c3ccccn3)ccn2)cc1 [GW835314],%Inh,[1],1%
same,%Inh,[2],1%
same,%Inh,[3],0%
same,%Inh,[4],0%
same,%Inh,[5],8%
same,%Inh,[6],0%
same,%Inh,[7],0%
same,%Inh,[8],18%
same,%Inh,[9],9%
same,%Inh,[10],1%
Nc1nc(Nc2ccccc2)cc(-c2ccc3c(N)n[nH]c3c2)n1 [GSK2225749],%Inh,[1],0%
same,%Inh,[2],61%
same,%Inh,[3],0%
same,%Inh,[4],26%
same,%Inh,[5],3%
same,%Inh,[6],0%
same,%Inh,[7],0%
same,%Inh,[8],99.5%
same,%Inh,[9],97.2%
same,%Inh,[10],48%
Cl.Cl.NC[C@H](Cc1ccc(C(F)(F)F)cc1)NC(=O)c1cc(Br)c(-c2ccnc3[nH]ccc23)s1 [GSK1487252],%Inh,[1],0%
same,%Inh,[2],75%
same,%Inh,[3],8%
same,%Inh,[4],0%
same,%Inh,[5],8%
same,%Inh,[6],64%
same,%Inh,[7],0%
same,%Inh,[8],18%
same,%Inh,[9],0%
same,%Inh,[10],35%
CN(C)CC(O)COc1ccc(Nc2nccc(-c3cnn4nc(N5CCOCC5)ccc34)n2)cc1 (stereo not shown) [GW767488],%Inh,[1],61%
same,%Inh,[2],64%
same,%Inh,[3],0%
same,%Inh,[4],0%
same,%Inh,[5],61%
same,%Inh,[6],17%
same,%Inh,[7],20%
same,%Inh,[8],99.7%
same,%Inh,[9],93.1%
same,%Inh,[10],73%
O=C(NCCCN1CCOC1=O)c1cnc(NCc2cc(Cl)ccc2Cl)nc1NC1CCCC1,%Inh,[1],1%
same,%Inh,[2],18%
same,%Inh,[3],0%
same,%Inh,[4],11%
same,%Inh,[5],37%
same,%Inh,[6],0%
same,%Inh,[7],0%
same,%Inh,[8],0%
same,%Inh,[9],0%
same,%Inh,[10],0%
Cl.Cl.Nc1nc(-c2ccc3c(N)n[nH]c3c2)cc(N2CCCC(NC(=O)c3ccccc3)C2)n1 (stereo not shown) [GSK2286775],%Inh,[1],0%
same,%Inh,[2],0%
same,%Inh,[3],26%
same,%Inh,[4],0%
same,%Inh,[5],1%
same,%Inh,[6],1%
same,%Inh,[7],0%
same,%Inh,[8],75%
same,%Inh,[9],0%
same,%Inh,[10],9%
CCN(CC)CCOc1ccc(Nc2ncc3cc(-c4c(Cl)cccc4Cl)c(=O)n(C)c3n2)cc1 [SB-601273],%Inh,[1],41%
same,%Inh,[2],0%
same,%Inh,[3],100%
same,%Inh,[4],100%
same,%Inh,[5],96.4%
same,%Inh,[6],95.4%
same,%Inh,[7],24%
same,%Inh,[8],43%
same,%Inh,[9],21%
same,%Inh,[10],0%
C[C@@H]1CCN(C(=O)CC#N)C[C@@H]1N(C)c1ncnc2[nH]ccc12,%Inh,[1],14%
same,%Inh,[2],99.1%
same,%Inh,[3],0%
same,%Inh,[4],0%
same,%Inh,[5],0%
same,%Inh,[6],0%
same,%Inh,[7],24%
same,%Inh,[8],11%
same,%Inh,[9],5%
same,%Inh,[10],0%
CC(C)Nc1cc(-c2ccc3c(N)n[nH]c3c2)nc(N)n1 [GSK2221681],%Inh,[1],20%
same,%Inh,[2],51%
same,%Inh,[3],0%
same,%Inh,[4],0%
same,%Inh,[5],28%
same,%Inh,[6],0%
same,%Inh,[7],0%
same,%Inh,[8],99%
same,%Inh,[9],0%
same,%Inh,[10],50%
Cl.Cl.NC[C@H](CC1CCCCC1)NC(=O)c1cc(Br)c(-c2ccnc3[nH]ccc23)s1 [GSK1581427],%Inh,[1],14%
same,%Inh,[2],0%
same,%Inh,[3],0%
same,%Inh,[4],0%
same,%Inh,[5],0%
same,%Inh,[6],98.3%
same,%Inh,[7],91.7%
same,%Inh,[8],14%
same,%Inh,[9],0%
same,%Inh,[10],55%
CNC(=O)c1ccccc1Sc1ccc2c(/C=C/c3ccccn3)n[nH]c2c1,%Inh,[1],14%
same,%Inh,[2],76%
same,%Inh,[3],18%
same,%Inh,[4],14%
same,%Inh,[5],41%
same,%Inh,[6],6%
same,%Inh,[7],0%
same,%Inh,[8],76%
same,%Inh,[9],0%
same,%Inh,[10],0%
O=C(NCCNc1ccnc(NCc2ccc(F)cc2)n1)c1cc2ccccc2s1 [GSK1379944],%Inh,[1],0%
same,%Inh,[2],4%
same,%Inh,[4],0%
same,%Inh,[5],0%
same,%Inh,[6],0%
same,%Inh,[7],0%
same,%Inh,[8],0%
same,%Inh,[9],0%
same,%Inh,[10],30%
